Measured values as given in PubChem BioAssay (NCI).
Compounds without any hit were thinned out: in the full panel of roughly 83,000, 20% have a hit.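 48-hour exposure, single concentration, 96-well plates; percent growth endpoint where 0 means no net growth. Active: below 10.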 The source made the active and inactive calls.

Experiments:
Assay in all cases: NCI-60 one-dose screen, 48 h (100 = growth as untreated, 0 = no growth, -100 = all killed)
NCI-H522 lung = details: 10 µM unless noted
COLO 205 colon = details: 10 µM
MALME-3M melanoma = details: 10 µM unless noted
SNB-75 CNS = details: 10 µM unless noted
SNB-19 CNS = details: 10 µM unless noted
SK-MEL-5 melanoma = details: 10 µM unless noted
SK-MEL-2 melanoma = details: 10 µM unless noted
EKVX NSCLC = details: 10 µM unless noted
TK-10 renal = details: 10 µM unless noted
ACHN renal = details: 10 µM unless noted
RPMI-8226 leukemia = details: 10 µM unless noted
IGROV1 ovarian = details: 10 µM
T-47D breast = details: 10 µM unless noted
MDA-MB-435 melanoma = details: 10 µM unless noted
HCT-116 colon = details: 10 µM unless noted
U251 CNS = details: 10 µM unless noted
SR leukemia = details: 10 µM
CCRF-CEM leukemia = details: 10 µM unless noted

Measured: growth

CCCCCCCC(=O)OCC/C=C/C1OC1C1OC(=O)/C=C\C=C\c2nc(oc2C)/C=C(/C)CCC2OC2C1OC(=O)NC(C)=O (configuration not stated)
active: NCI-H522 lung -80.3% | COLO 205 colon -90.3% | MALME-3M melanoma -12.4% | SNB-75 CNS -35.8% | SNB-19 CNS -56.8% | SK-MEL-5 melanoma -93.8% | SK-MEL-2 melanoma -44.5% | EKVX NSCLC -5.8% | TK-10 renal 1.86% | ACHN renal -16.8% | RPMI-8226 leukemia -55.7% | IGROV1 ovarian -10.2% | T-47D breast -42.6% | MDA-MB-435 melanoma 3.24% | HCT-116 colon -24.4%

O=C(NCCNC(=O)c1ccc([As](O)O)cc1)c1ccc([As](O)O)cc1
inactive: NCI-H522 lung 103% | MALME-3M melanoma 108% | SNB-75 CNS 87.5% | SNB-19 CNS 106% | U251 CNS 103% | SK-MEL-5 melanoma 95.6% | SK-MEL-2 melanoma 103% | EKVX NSCLC 103% | ACHN renal 106% | SR leukemia 101% | RPMI-8226 leukemia 114% | IGROV1 ovarian 110% | T-47D breast 100% | MDA-MB-435 melanoma 104%

C[C@]12CCC(=O)CC1CC[C@@H]1C2CC[C@@]2(C)C1CC[C@@H]2OC(=O)CC[Se][Se]CCC(=O)O[C@H]1CCC2[C@@H]3CCC4CC(=O)CC[C@]4(C)C3CC[C@@]21C (some centres not stated)
inactive: NCI-H522 lung 88.3% | COLO 205 colon 122% | MALME-3M melanoma 94.2% | SNB-75 CNS 109% | SNB-19 CNS 76.7% | U251 CNS 81.3% | SK-MEL-5 melanoma 93.2% | EKVX NSCLC 31.9% | ACHN renal 100% | CCRF-CEM leukemia 100% | RPMI-8226 leukemia 93.6% | IGROV1 ovarian 97.3% | T-47D breast 86.5% | MDA-MB-435 melanoma 88.5% | HCT-116 colon 95.5%

CO[C@@H]1[C@H](OC(=O)NC(=O)CCl)CC[C@]2(CO2)[C@H]1[C@@]1(C)O[C@@H]1CC=C(C)C
active: IGROV1 ovarian -10.6%
inactive: NCI-H522 lung 10.3% | COLO 205 colon 57.4% | MALME-3M melanoma 57.7% | SNB-75 CNS 41.7% | SNB-19 CNS 48.6% | SK-MEL-2 melanoma 82.3% | EKVX NSCLC 91.7% | TK-10 renal 92.6% | ACHN renal 60.7% | CCRF-CEM leukemia 31.8% | SR leukemia 21.5% | RPMI-8226 leukemia 45.4% | T-47D breast 64.6% | MDA-MB-435 melanoma 62.6% | HCT-116 colon 43.8%

CC(=O)O[C@H]1CC[C@H]2[C@@H]3CC[C@H]4CC=C(C)C[C@]4(C)[C@H]3CC[C@]12C
inactive: NCI-H522 lung 92.4% | COLO 205 colon 110% | MALME-3M melanoma 106% | SNB-19 CNS 101% | U251 CNS 110% | SK-MEL-2 melanoma 110% | EKVX NSCLC 116% | ACHN renal 96.5% | CCRF-CEM leukemia 108% | RPMI-8226 leukemia 109% | T-47D breast 92.1% | MDA-MB-435 melanoma 106% | HCT-116 colon 103%

O=C1NC(=O)C(Cc2ccccc2)(Cc2ccccc2)C(=O)N1
inactive: NCI-H522 lung 97.8% | COLO 205 colon 125% | SNB-75 CNS 89.3% | SNB-19 CNS 102% | U251 CNS 102% | SK-MEL-2 melanoma 104% | EKVX NSCLC 109% | TK-10 renal 99.5% | CCRF-CEM leukemia 101% | SR leukemia 99.6% | RPMI-8226 leukemia 96.4% | MDA-MB-435 melanoma 113% | HCT-116 colon 107%

N#CC1=C(N)Oc2cc3c(cc2C1c1cccs1)OCO3 (configuration not stated)
inactive: MALME-3M melanoma 40% | SNB-19 CNS 43.2% | U251 CNS 25.4% | SK-MEL-5 melanoma 16.2% | SK-MEL-2 melanoma 21.2% | EKVX NSCLC 53.7% | TK-10 renal 56.1% | ACHN renal 57.4% | CCRF-CEM leukemia 21.4% | SR leukemia 16.2% | RPMI-8226 leukemia 24.9% | IGROV1 ovarian 35.3% | T-47D breast 42.8% | HCT-116 colon 21.2%
active: NCI-H522 lung -26% | COLO 205 colon -7.45% | SNB-75 CNS -14.9% | MDA-MB-435 melanoma -7.43%

c1cnc2c(c1)ccc1ncccc12
inactive: NCI-H522 lung 93.8% | COLO 205 colon 110% | MALME-3M melanoma 118% | SNB-75 CNS 97.8% | SNB-19 CNS 95.7% | U251 CNS 105% | EKVX NSCLC 94.2% | TK-10 renal 114% | ACHN renal 90.7% | CCRF-CEM leukemia 95.6% | SR leukemia 110% | MDA-MB-435 melanoma 113% | HCT-116 colon 89.8%

CCC1([N+](=O)[O-])COP(=O)(NCc2cccnc2)OC1 (configuration not stated)
inactive: NCI-H522 lung 109% | COLO 205 colon 119% | SNB-75 CNS 104% | SNB-19 CNS 108% | U251 CNS 107% | SK-MEL-5 melanoma 107% | SK-MEL-2 melanoma 111% | EKVX NSCLC 106% | TK-10 renal 109% | ACHN renal 113% | CCRF-CEM leukemia 101% | SR leukemia 105% | RPMI-8226 leukemia 104% | IGROV1 ovarian 118% | MDA-MB-435 melanoma 117% | HCT-116 colon 103%

O=S(=O)(Cl)c1ccccc1 (tested in a mixture with another compound)
inactive: NCI-H522 lung 89.1% | COLO 205 colon 105% | MALME-3M melanoma 92.2% | SNB-75 CNS 95.4% | U251 CNS 93.7% | SK-MEL-5 melanoma 99.2% | TK-10 renal 105% | ACHN renal 93.9% | SR leukemia 104% | RPMI-8226 leukemia 96.6% | IGROV1 ovarian 109% | T-47D breast 97.7% | HCT-116 colon 99.4%

C[C@]12CC[C@@H]3c4ccc(OC(=O)Cc5ccc(N(CCCl)CCCl)cc5)cc4CC[C@H]3[C@@H]1CC[C@@H]2OC(=O)Cc1ccc(N(CCCl)CCCl)cc1
active: SK-MEL-2 melanoma -3.92%
inactive: NCI-H522 lung 134% | COLO 205 colon 104% | MALME-3M melanoma 113% | SNB-75 CNS 84.7% | U251 CNS 107% | SK-MEL-5 melanoma 87% | EKVX NSCLC 110% | TK-10 renal 120% | ACHN renal 109% | CCRF-CEM leukemia 136% | SR leukemia 106% | RPMI-8226 leukemia 123% | T-47D breast 121% | MDA-MB-435 melanoma 112% | HCT-116 colon 104%
